Results with a measured potency or affinity are listed apart. Calls of active or inactive are those of the source.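 Rule for the calls: active = peak inhibition of the TRPC4 channel signal over 30% at some dose, with a fitted dose response curve; inactive = no inhibition or no dose response curve.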
Target: Short transient receptor potential channel 4 (Mus musculus) (UniProt Q9QUQ5)
Assay: mouse TRPC4 block via Gq-coupled stimulation – cell-based, acetylcholine stimulus, HEK293 TRPC4, Fluo-4, SAR follow-up (AID 492996)
Conditions: HEK293 TRPC4 cells, ACh-evoked Fluo-4 calcium flux; series mostly up to 20 µM

Chain of Short transient receptor potential channel 4 (Mus musculus) (Q9QUQ5 whole entry, looked up): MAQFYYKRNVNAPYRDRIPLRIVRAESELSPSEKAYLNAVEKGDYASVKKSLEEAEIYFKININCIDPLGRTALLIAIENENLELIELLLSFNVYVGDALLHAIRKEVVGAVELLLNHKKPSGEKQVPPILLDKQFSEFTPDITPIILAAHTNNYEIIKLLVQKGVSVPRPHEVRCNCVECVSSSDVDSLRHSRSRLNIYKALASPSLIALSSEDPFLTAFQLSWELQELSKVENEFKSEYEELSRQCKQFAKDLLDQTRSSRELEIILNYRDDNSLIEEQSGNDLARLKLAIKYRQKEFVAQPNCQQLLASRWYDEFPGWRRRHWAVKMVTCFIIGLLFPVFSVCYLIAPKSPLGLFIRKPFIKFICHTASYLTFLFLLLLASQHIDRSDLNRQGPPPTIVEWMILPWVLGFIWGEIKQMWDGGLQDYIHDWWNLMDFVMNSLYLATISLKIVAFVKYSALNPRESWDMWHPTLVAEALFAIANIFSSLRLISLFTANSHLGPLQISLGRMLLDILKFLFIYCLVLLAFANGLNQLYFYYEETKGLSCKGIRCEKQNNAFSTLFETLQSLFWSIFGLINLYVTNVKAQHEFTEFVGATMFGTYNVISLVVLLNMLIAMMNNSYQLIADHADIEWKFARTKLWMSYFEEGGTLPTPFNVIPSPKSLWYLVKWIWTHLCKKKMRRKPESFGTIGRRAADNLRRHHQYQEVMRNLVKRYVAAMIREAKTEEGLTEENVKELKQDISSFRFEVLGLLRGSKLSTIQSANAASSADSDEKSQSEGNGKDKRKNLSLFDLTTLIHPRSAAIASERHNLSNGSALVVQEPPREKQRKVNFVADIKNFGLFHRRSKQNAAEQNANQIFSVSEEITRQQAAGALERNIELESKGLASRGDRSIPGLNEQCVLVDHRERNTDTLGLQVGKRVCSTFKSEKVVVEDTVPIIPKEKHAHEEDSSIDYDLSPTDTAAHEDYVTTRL

`Cc1cc(N2CCNCC2)nc2ccccc12` was tested, and the outcome was “inactive”.

Source: PubChem BioAssay AID492996 (Johns Hopkins Ion Channel Center, 2010)
